# Laboratory results: ChEMBL document CHEMBL3988442, “University of Dundee, Small-Polar-MMV Screening Library” (2021)
# Screen size: about 66,000 compounds; about 960 (1.5%) showed an effect of 50% or more. Only a selection was taken, and strong results are over-represented in it overall.
# System: Trypanosoma brucei
# Assay: Trypanosoma brucei 72 hour study
# Type: functional, organism-based
# Parameters: scale not given: in the data most compounds retested in dose-response had high values
smiles,measurement,setting,value
O=C(Nc1ccc(-c2cnc(NCCO)nc2)cc1)[C@@H]1CCCCN1,Percent Effect,"30.3 µM, […]",53.19%
CC(=O)N(C)C1CCN(C(=O)c2cccc3c2ccn3C)CC1,Percent Effect,"30.3 µM, […]",1.635%
Cc1nc(CNc2cccc(Cl)c2Cl)cs1,Percent Effect,"30.3 µM, […]",13.05%
COc1cccc(S(=O)(=O)Cc2noc(CC(C)C)n2)c1,Percent Effect,"30.3 µM, […]",1.682%
CCOc1cc2c(cc1CNC(Cc1cccs1)c1nccs1)OCO2.Cl (configuration not stated),Percent Effect,"30.3 µM, […]",-21.18%
O=C(CCc1ccco1)N1CCc2[nH]nc(COc3ccccc3)c2C1,Percent Effect,"30 µM, 30.03 µM",-57.79%
COCC(=O)N1CCCC(COc2ccccc2C)C1 (configuration not stated),Percent Effect,"30 µM, 30.03 µM",-51.53%
Cc1nc(CN2CCCC(CCc3ccccc3C(F)(F)F)C2)co1 (configuration not stated),Percent Effect,"30.3 µM, […]",52.02%
Cn1ncc(-c2cc(-c3cccc(O)c3)nc(N)c2C#N)c1C1CC1,Percent Effect,"30.3 µM, […]",47.44%
Cn1nc(C(=O)N2CCOCC2)cc1C(=O)Nc1c(Cl)cccc1Cl,Percent Effect,"30 µM, 30.03 µM",-27.89%
COc1ccc2c(c1)CN(c1cc(N3CCCC3CO)ncn1)CC2 (configuration not stated),Percent Effect,"30.3 µM, […]",27.38%
Cc1cc(CN2CCC(CNS(=O)(=O)c3ccccc3F)CC2)c(C)o1,Percent Effect,"30.3 µM, […]",3.502%
CN1C(=O)CC(c2cnn(C)c2)C12CCN(CC1CCOCC1)CC2.O=C(O)C(F)(F)F (configuration not stated),Percent Effect,"30.3 µM, […]",-2.852%
Cc1noc(C)c1CN1CCn2cc(CN3CCCC3)nc2C1.O=C(O)C(F)(F)F.O=C(O)C(F)(F)F,Percent Effect,"30.3 µM, […]",0.2362%
Cc1ccc(CN2CCc3ncnc(-c4ccncc4)c3CC2)o1.O=C(O)C(F)(F)F.O=C(O)C(F)(F)F,Percent Effect,"30.3 µM, […]",-37.96%
Nc1ncncc1-c1noc([C@@H]2CCCN2CC2CC2)n1,Percent Effect,"30.3 µM, […]",-4.914%
Nc1ncncc1-c1noc([C@@H]2CCCN2CCCc2ccccc2)n1,Percent Effect,"30.3 µM, […]",101.5%
Nc1ncncc1-c1noc([C@@H]2CCCN2Cc2cccnc2)n1,Percent Effect,"30.3 µM, […]",-3.258%
O=C(O)C(F)(F)F.O=C(O)C(F)(F)F.c1cncc(-c2nnn3c2COCC(CNC2CCOCC2)C3)c1 (configuration not stated),Percent Effect,"30 µM, 30.03 µM",-0.7004%
CC(=O)N1C[C@@H](c2ccsc2)[C@@H]2CN(Cc3ccccc3)CC[C@@H]21,Percent Effect,"30 µM, 30.03 µM",3.298%
COc1cccc(CN2CC[C@H]3[C@@H](C2)[C@H](c2ccsc2)CN3C(C)=O)c1,Percent Effect,"30.3 µM, […]",-3.85%
COc1cccc([C@H]2CN(C(C)=O)[C@@H]3CCN(Cc4ccsc4)C[C@H]23)c1.Cl,Percent Effect,"30.3 µM, […]",96.3%
Cc1nnsc1C(=O)N1C[C@H]2CC[C@@H]1CN(c1cnccn1)C2,Percent Effect,"30 µM, 30.03 µM",0.47%
Cc1cnc2c(c1NCc1cccnc1)c(=O)n(C)c(=O)n2C,Percent Effect,"30 µM, 30.03 µM",-45.54%
CCc1noc(CN2CCN(C(=O)C3CC3)CC2)n1,Percent Effect,10 µM,-20.32%
O=S(=O)(Cc1ccccc1)NCc1nnc2n1CCC2,Percent Effect,"30 µM, 30.03 µM",-38.65%
CCS(=O)(=O)NCc1nc(C)cc(N2CCCCC2)n1,Percent Effect,"30 µM, 30.03 µM",-14.09%
CCS(=O)(=O)NCc1nc(C)cc(N2CCCC2)n1,Percent Effect,"30 µM, 30.03 µM",4.691%
CCS(=O)(=O)NCc1nc(C)cc(N2CCOCC2)n1,Percent Effect,"30 µM, 30.03 µM",-12.8%
CCCS(=O)(=O)NCc1nc(C)cc(N2CCCC2)n1,Percent Effect,"30 µM, 30.03 µM",60.24%
Cc1cc(N2CCCC2)nc(CNS(=O)(=O)Cc2ccccc2)n1,Percent Effect,"30 µM, 30.03 µM",99.66%
O=C1[C@H]2CC[C@H](CN(Cc3nnc(C4CC4)o3)C2)N1Cc1cscn1,Percent Effect,"30 µM, 30.03 µM",-30.68%
CCN1CCOCC12CCN(C(=O)C1CCC1)CC2.O=C(O)C(F)(F)F,Percent Effect,"30.3 µM, […]",-58.96%
Cc1ccc(F)cc1NS(=O)(=O)c1cc2c(c(C(=O)O)c1)OCCO2,Percent Effect,"30.3 µM, […]",-13.96%
O=C(O)C(F)(F)F.O=C(c1ccco1)N1C[C@H]2CCCN(Cc3nccs3)[C@H]2C1,Percent Effect,"30 µM, 30.03 µM",20.08%
CN(C)C(=O)CN1CCC(c2cccc(Cc3ccc(F)cc3)n2)CC1,Percent Effect,"30.3 µM, […]",-2.775%
CC(=O)N1CCCC1c1cccc(Cc2ccc(F)cc2)n1 (configuration not stated),Percent Effect,"30 µM, 30.03 µM",14.65%
CC(=O)N1CCCC1c1cccc(NCc2ccccc2F)n1 (configuration not stated),Percent Effect,"30.3 µM, […]",-16.97%
CN1CCC(c2cccc(Cc3ccccc3)n2)CC1,Percent Effect,"30.3 µM, […]",2.73%
CC(=O)N1CCCC1c1cccc(Cc2ccccc2F)n1 (configuration not stated),Percent Effect,"30.3 µM, […]",99.36%
CC(=O)N1CCCC1c1cccc(Cc2ccccc2Cl)n1 (configuration not stated),Percent Effect,"30.3 µM, […]",2.284%
CN1CCCC1c1cccc(Cc2ccc(F)cc2)n1 (configuration not stated),Percent Effect,"30.3 µM, […]",99.38%
CN(C)C(=O)CN1CCCC1c1cccc(Cc2ccccc2F)n1 (configuration not stated),Percent Effect,"30.3 µM, […]",100.6%
CN(C)C(=O)CCc1cncc(C2CCCN2Cc2ccccn2)n1 (configuration not stated),Percent Effect,"30.3 µM, […]",-6.842%
COCC(=O)N1CCCC1c1cccc(Cc2ccccc2F)n1 (configuration not stated),Percent Effect,"30.3 µM, […]",-5.491%
CN1CCC(c2cccc(Cc3ccc(C(F)(F)F)cc3)n2)CC1,Percent Effect,"30.3 µM, […]",100.8%
CN1CCC(c2cccc(Cc3ccc(F)cc3)n2)CC1,Percent Effect,"30.3 µM, […]",22.86%
CN(C)c1nc(NCCCN2CCc3ccccc32)ncc1F,Percent Effect,"30 µM, 30.03 µM",-2.481%
CC1CCN(c2ncc3c(n2)CN(Cc2cccc(F)c2)C3=O)CC1,Percent Effect,"30 µM, 30.03 µM",-36.51%
Cl.c1cn(-c2cnc(C3CCCNC3)cn2)cn1 (configuration not stated),Percent Effect,"30.3 µM, […]",-22.3%
Cc1ccnc(NC(=O)C2CCN(CCCn3ccnc3)CC2)c1,Percent Effect,"30 µM, 30.03 µM",-9.272%
Cc1ncn(CCNC(=O)Nc2ccc(OC(F)(F)F)cc2)c(=O)c1C,Percent Effect,"30 µM, 30.03 µM",-6.151%
Cc1cc(C2CCCN(Cc3nc(Cc4ccccc4)no3)C2)n[nH]1 (configuration not stated),Percent Effect,"30 µM, 30.03 µM",-33.51%
Cc1ccc(CN2CCC3(CC2)CC(N2CCN(C)CC2)CO3)s1.O=C(O)C(F)(F)F.O=C(O)C(F)(F)F.O=C(O)C(F)(F)F (configuration not stated),Percent Effect,"30.3 µM, […]",-296.4%
Cc1cncc(C(=O)N2CC[C@@]3(C[C@H](NS(C)(=O)=O)CCO3)C2)c1.O=C(O)C(F)(F)F,Percent Effect,"30.3 µM, […]",-90.12%
CCN1CCCn2c(nc(CNC(=O)c3cnoc3C)cc2=O)C1.O=C(O)C(F)(F)F,Percent Effect,"30 µM, 30.03 µM",9.742%
c1ccc(Cc2cncc(C3CCCN3C3CCOCC3)n2)cc1 (configuration not stated),Percent Effect,"30.3 µM, […]",-18.14%
c1ccc(Cc2cccc(C3CCCN3C3CCOCC3)n2)cc1 (configuration not stated),Percent Effect,"30.3 µM, […]",101%
CN1CCCC1c1cccc(Cc2ccccc2F)n1 (configuration not stated),Percent Effect,"30.3 µM, […]",101.4%
Fc1cccc(Cc2cncc(C3CCCN3C3CCOCC3)n2)c1 (configuration not stated),Percent Effect,"30.3 µM, […]",9.592%
CS(=O)(=O)N1CCCC1c1cccc(Cc2ccccc2F)n1 (configuration not stated),Percent Effect,"30.3 µM, […]",0.4351%
CN(C)S(=O)(=O)N1CCCC(c2cccc(Cc3ccccc3)n2)C1 (configuration not stated),Percent Effect,"30 µM, 30.03 µM",-81.93%
CN(C)S(=O)(=O)N1CCCC(c2cccc(Cc3ccc(F)cc3)n2)C1 (configuration not stated),Percent Effect,"30.3 µM, […]",41.5%
CN(C)S(=O)(=O)N1CCCC(c2cccc(Cc3ccc(Cl)cc3)n2)C1 (configuration not stated),Percent Effect,"30.3 µM, […]",99.29%
CN(C)S(=O)(=O)N1CCCC(c2cccc(Cc3ccccc3F)n2)C1 (configuration not stated),Percent Effect,"30.3 µM, […]",46.46%
COCCCNc1c(-c2ccc(Cl)cc2)c(=O)c1=O,Percent Effect,"30.3 µM, […]",13.47%
O=C(c1cnccn1)N1CCCC(Cc2cccc3ncccc23)C1 (configuration not stated),Percent Effect,"30.3 µM, […]",-10.31%
CN(C)C(=O)[C@@H]1CCO[C@@H]2CCN(CCOCc3ccccc3)C[C@H]21.O=C(O)C(F)(F)F,Percent Effect,"30.3 µM, […]",-3.678%
CC(C)(C)c1nc(NS(=O)(=O)c2ccccc2F)no1,Percent Effect,"30 µM, 30.03 µM",-17.01%
O=C(NCC1CC1)C1CCC2(CCN(C(=O)c3ccncc3)CC2)O1.O=C(O)C(F)(F)F (configuration not stated),Percent Effect,"30.3 µM, […]",-42.23%
Cc1noc(C)c1CN1CCO[C@H]2[C@H](Oc3ncccc3F)CC[C@@H]21.O=C(O)C(F)(F)F.O=C(O)C(F)(F)F,Percent Effect,"30 µM, 30.03 µM",-9.669%
CCCN(CCc1ccccn1)C(=O)CCc1cnn(C)c1,Percent Effect,"30 µM, 30.03 µM",-34.35%
CCN(CC)Cc1ccc(C(=O)N2CCCC2Cn2cccn2)cc1 (configuration not stated),Percent Effect,10 µM,-13.25%
CCc1cnc(CN(C)C2CCN(CC(=O)Nc3nccs3)C2)o1 (configuration not stated),Percent Effect,10 µM,-37.99%
COc1ccc(N2Cc3nc(=O)n(Cc4cccc(F)c4)n3C2=O)cc1,Percent Effect,"30 µM, 30.03 µM",-5.99%
CCN1CCn2c(C)cnc2C12CCN(C(=O)NCC(C)C)CC2.O=C(O)C(F)(F)F,Percent Effect,"30.3 µM, […]",-30.2%
Cc1ccc(Cl)cc1NC(=O)C1CC(=O)N(Cc2ccccn2)C1 (configuration not stated),Percent Effect,"30 µM, 30.03 µM",8.87%
O=C(Nc1ccccn1)C1CC(=O)N(Cc2ccccn2)C1 (configuration not stated),Percent Effect,"30 µM, 30.03 µM",-8.332%
COc1ncccc1NC(=O)C1CC(=O)N(Cc2ccccn2)C1 (configuration not stated),Percent Effect,"30 µM, 30.03 µM",55.04%
CC(C)(C)NC(=O)CCOc1cccc(F)c1,Percent Effect,10 µM,-74.47%
COc1ccccc1CN1CC[C@]2(C[C@@H](OC)CO2)C1.O=C(O)C(F)(F)F,Percent Effect,"30 µM, 30.03 µM",-26.27%
Cc1nn(C)c2c(NCCCn3cccn3)nc(C(C)C)nc12,Percent Effect,"30.3 µM, […]",-9.582%
COc1cc(C(=O)NCCc2ccccc2OC)on1,Percent Effect,"30.3 µM, […]",101.4%
COc1cc(C(=O)NCCCc2ccccc2)on1,Percent Effect,"30.3 µM, […]",10.61%
COc1cc(C(=O)NCCc2ccc(OC)c(OC)c2)on1,Percent Effect,"30.3 µM, […]",8.881%
Cc1occc1C(=O)N1CCC2(CCN(Cc3ccccn3)C2=O)C1.O=C(O)C(F)(F)F (configuration not stated),Percent Effect,"30 µM, 30.03 µM",-18.48%
Cc1cc(C)nc(N2CCN(Cc3nccn3C)CC2)n1.O=CO,Percent Effect,"30.3 µM, […]",-2.711%
Cc1noc(C)c1CN1C[C@@H](OCc2ccccn2)[C@H]2OCCC[C@H]21.O=C(O)C(F)(F)F.O=C(O)C(F)(F)F,Percent Effect,"30 µM, 30.03 µM",-32.5%
O=C(O)C(F)(F)F.O=c1ccc2c([nH]1)CCC(NCc1ccc3c(c1)OCO3)C2 (configuration not stated),Percent Effect,"30.3 µM, […]",-24.67%
CC(C)CCN1C2(CCN(C(=O)CN(C)C)C2)c2ccccc2S1(=O)=O.O=C(O)C(F)(F)F (configuration not stated),Percent Effect,"30.3 µM, […]",-2.24%
COc1ccc2c(c1)OC1(CCN(Cc3ccccc3C)CC1)CC2=O,Percent Effect,"30.3 µM, […]",99.25%
same,Percent Effect,"10 mM, 10 mM as filed; unlikely as a test dose",-45.93%
COc1ccc2c(c1)OC1(CCN(Cc3cccc(C)c3)CC1)CC2=O,Percent Effect,"30.3 µM, […]",-0.9536%
same,Percent Effect,"10 mM, 10 mM as filed; unlikely as a test dose",-48.74%
COc1ccc2c(c1)OC1(CCN(Cc3ccc(C)cc3)CC1)CC2=O,Percent Effect,"30.3 µM, […]",-15.07%
same,Percent Effect,"10 mM, 10 mM as filed; unlikely as a test dose",-53.52%
CN(CC1COc2ccccc2O1)C(=O)C1=NN(C)C(=O)CC1 (configuration not stated),Percent Effect,"30 µM, 30.03 µM",-29.23%
